Among the data in PubChem BioAssay (NCI) are growth inhibition values, retold here.

Test [1] in a line: NCI Yeast Anticancer Drug Screen. Data for the rad50 strain (AID 155).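 Also: 0% = growth of vehicle-only cultures of the same strain.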 The settings on record: S. cerevisiae rad50 strain growth inhibition; at 50.0 µM; active compounds read high. A digest of the protocol:
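Inhibition values express reduced yeast growth in compound-treated cultures relative to vehicle-treated controls.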

Test [2] is described as follows: NCI Yeast Anticancer Drug Screen. Data for the mec2-1 strain (AID 157). The conditions noted are these: S. cerevisiae mec2-1 strain, at 50.0 µM, active compounds read high. A digest of the protocol:
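Compounds were applied to mec2-1 yeast cells. Their growth was then compared with that of vehicle-treated cultures to give growth inhibition.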

The nature of test [3]: NCI Yeast Anticancer Drug Screen. Data for the sgs1 mgt1 strain (AID 161).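 Also: 0% = growth of cultures given vehicle only.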 The conditions noted are these: S. cerevisiae sgs1 mgt1 strain, at 50.0 µM, active compounds read high. A digest of the protocol:
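Percent growth inhibition was derived by comparing compound-exposed mutant yeast with vehicle-exposed cultures. The strain carries alterations in DNA damage repair.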

Test [4] in a line: NCI Yeast Anticancer Drug Screen. Data for the cln2 rad14 strain (AID 165).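 Also: 0% = growth equal to vehicle treated cultures.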 The conditions noted are these: S. cerevisiae cln2 rad14 strain, at 50.0 µM, active compounds read high. An outline of the steps:
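Strain: cln2 rad14 yeast, altered in cell cycle control and DNA damage repair. Read-out: growth inhibition vs vehicle.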

A short description of test [5]: NCI Yeast Anticancer Drug Screen. Data for the bub3 strain (AID 167). The conditions noted are these: S. cerevisiae bub3 mutant strain, at 50.0 µM, active compounds read high. An outline of the steps: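 Steps: expose the mutant yeast strain to compound; grow alongside vehicle-treated cultures; measure growth; express inhibition against the vehicle cultures.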
Test [6] can be described thus: NCI Yeast Anticancer Drug Screen. Data for the mlh1 rad18 strain (AID 175). The settings on record: S. cerevisiae mlh1 rad18 strain growth inhibition; at 50.0 µM; active compounds read high. A digest of the protocol: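 A repair-deficient yeast strain is exposed to test compound, and growth is scored relative to vehicle-treated controls.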

Several values for one entry are separate records, joined by “and”; a condition that tells them apart may be missing. Equal values may be shown once. About 79,000 compounds went through this panel and 15% of them were active in at least one assay; those are over-represented in the sample as a whole. A number with no mark means an inactive call. Activity calls are given as the source filed them. Rule as the data show it: active = growth inhibition above about 70%; inactive = the rest.

For `CN(C)c1c2c(=O)n(C)c(=O)n(C)c2nc2cccc[n+]12`, the growth inhibition in test [1] was 21.9%; in test [2], 22.9%; in test [3], -5.2%; in test [4], 2.9%; in test [5] it was 5.95%; in test [6] it was 11.6%.
Consider `C[C@]12CC[C@H](O)C[C@H]1CC[C@@H]1[C@@H]2CC[C@]2(C)[C@@H](C3=CC(=O)OC3)[C@@H](O)C[C@]12O`, for which the growth inhibition in test [1] is -6.05%; in test [2], -15.8%; in test [3], 2.35%; in test [4], -16.8%; in test [5], -0.15%; in test [6], 8.1%.
Turning to `CC(=O)O[C@H]1CCC2[C@@H]3CCC4c5nonc5CC[C@]4(C)C3CC[C@@]21C` (stereo not given in full), the growth inhibition was 28.4% in test [1]; 5.55% in test [2]; 22.9% in test [3]; 35.1% in test [4]; 27.6% in test [5]; 17.9% in test [6].
With `O=P(Nc1ccc(Cl)cc1)(Oc1ccccc1)N(CCCl)CCCl` (stereo not given), the growth inhibition in test [1] is 3.75%; in test [2], -1.55%; in test [3], -6.75%; in test [4] it was -9.4%; in test [5] it was -7.95%; in test [6] it was 0.9%.
Turning to `CCN1CCC2(CC1)COCc1ccccc12`, the growth inhibition is 18.3% in test [1]; 7.8% in test [2]; 16.4% in test [3]; 4.15% in test [4]; 3.15% in test [5]; 29.6% in test [6].
As for `O=c1nc2n(CCN(CCCl)CCCl)c3cc(Cl)c(Cl)cc3nc-2c(=O)[nH]1`, the growth inhibition was 38% in test [1]; -1.65% in test [2]; 45% in test [3]; 34.6% in test [4]; 3.65% in test [5]; 26.4% in test [6].
Turning to `CCCCOP(=O)(/C=C/c1ccccc1)OCCCC`, the growth inhibition in test [1] was 86.3% (active); in test [2], 77.9% (active); in test [3], 80.2% (active); in test [4] it was 24.7%; in test [5], 74.2% (active); in test [6], 80.8% (active).
Take `ClCCN(CCCl)c1ccc(/C=N/Nc2ccnc3ccccc23)cc1`: the growth inhibition is 96.2% (active) in test [1]; 96.3% (active) in test [2]; 96.8% (active) in test [3]; 96.5% (active) in test [4]; 87.2% (active) in test [5]; 88.8% (active) in test [6].
On to `[N-]=[N+]=NP1(=O)OC(c2ccccc2)=CCN1c1ccccc1` (stereo not given), for which the growth inhibition is -9.2% in test [1]; -9.5% in test [2]; -8.45% in test [3]; 20.7% in test [4]; 8.65% in test [5]; -4.1% in test [6].
For `O=[N+]([O-])O.[Ce]`, the growth inhibition in test [1] was 13.3%; in test [2] it was 3.35%; in test [3], 17.9%; in test [4], 5.8%; in test [5], 24.6%; in test [6] it was 4.15%.
For `O=C(O)CP(=O)(O)O`, the growth inhibition in test [1] was -19% and 6.2%; in test [2], -8.25% and 10%; in test [3], -21.1% and 1.75%; in test [4] it was -2.2% and -19.4%; in test [5] it was -27.1% and 5.75%; in test [6], 1.2% and -2.65%.
Take `O=C(N=[C-]c1ccc[oH+]1)c1cccnc1.O=C(N=[C-]c1ccc[oH+]1)c1cccnc1.[Ni+2]`: the growth inhibition in test [1] was -24.7%; in test [2] it was -34.5%; in test [3] it was -3.4%; in test [4], -25.4%; in test [5], -31.8%; in test [6], 5.65%.
Turning to `CCCCCCC[CH2][Sn][CH2]CCCCCCC.Nc1ncnc2c1ncn2C1OC(CO)C2[OH+][OH+]C21` (stereo not given), the growth inhibition in test [1] was 19.9%; in test [2], 5.45%; in test [3], 9.35%; in test [4] it was -4%; in test [5] it was 2.3%; in test [6], 11.8%.
Consider `CC([NH-])C[NH-].[Na+].[O]=[Co][O-]` (stereo not given), for which the growth inhibition in test [1] was 8.4%; in test [2], 11.9%; in test [3], 24.5%; in test [4], -21.6%; in test [5], -0.25%; in test [6], 10.3%.
For `CC(C)CC(=O)[O-].CC(C)CC(=O)[O-].N.N.N.N.[Co+3].[O-][Cl+3]([O-])([O-])O.[O-][Cl+3]([O-])([O-])[O-]`, the growth inhibition in test [1] is -23.6%; in test [2], -6.2%; in test [3], -42.2%; in test [4] it was -20.9%; in test [5], -16.2%; in test [6] it was -14.8%.
As for `CCC[CH2][Sn]([CH3])([CH3])[CH2]CC[N+](C)(C)C`, the growth inhibition in test [1] is 21.3%; in test [2], 5.55%; in test [3], 16.9%; in test [4], 45%; in test [5], 10.8%; in test [6] it was 13.5%.
Regarding `CCCCCCCCCCBr`, the growth inhibition in test [1] was 30.4%; in test [2], 17.2%; in test [3], -12.4%; in test [4], 25.1%; in test [5] it was 17.1%; in test [6], -37.6%.
On to `COc1ccc(CO)cc1`, for which the growth inhibition in test [1] is -1.5%; in test [2], -10.1%; in test [3] it was 11.3%; in test [4], -12.8%; in test [5], -17.3%; in test [6] it was -13.7%.
Regarding `COC1=N[C@]2(O)C[C@]3(C)[C@@H](O)CC[C@H]3[C@@H]3CCC4=CC(=O)CC[C@]4(C)[C@]32S1`, the growth inhibition was 7.4% in test [1]; 10.6% in test [2]; 2.3% in test [3]; -22.7% in test [4]; 33.8% in test [5]; 3.2% in test [6].
In the case of `C(=C/[PH+](c1ccccc1)c1ccccc1)/[PH+](c1ccccc1)c1ccccc1.C(=C/[PH+](c1ccccc1)c1ccccc1)/[PH+](c1ccccc1)c1ccccc1.C(=C/[PH+](c1ccccc1)c1ccccc1)/[PH+](c1ccccc1)c1ccccc1.[Pt]`, the growth inhibition is 8.65% in test [1]; 17.6% in test [2]; 36% in test [3]; 36.9% in test [4]; 13.8% in test [5]; 36.5% in test [6].
